Values joined by “and” are separate entries in the source; they are usually repeats but may differ in a detail not shown here. Equal values may be shown once. Records with an inconclusive call do not appear. Active and inactive are the calls of the source. Calls follow the shape of the dose curve; as a rule, active = well fitted cell-killing curve with a large enough effect in the repeat runs; inconclusive = weak or mixed curves, or effect the other way; inactive = flat fitted curve, though single readings scatter.
test: cAMP Responsive Elements (CRE) small molecule antagonists, cell-based qHTS assay: qHTS cell viability counter screen (AID 2060913); settings: CRE-bla HEK293T viability, CellTiter-Glo luminescence, 5 h; series mostly up to 92.4 µM; viability change, negative = cytotoxic: at the top concentration; also: nearly all actives have a fitted effect of over 40% in size
How it was run: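 CRE-bla HEK293T cells (2,000/well, 18 h) given compound plus NKH477 0.25 uM final for 3 h at 37C; viability counter-screen by CellTiter-Glo luminescence in same wells after 30 min.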
% is scaled to controls: 0 for no effect and ±100 for the full control effect; potency is read from the fitted curve at half-maximal effect.

| SMILES | viability change, negative = cytotoxic | Potency |
| --- | --- | --- |
| C[C@]12CC[C@H]3[C@@H](CCC4=CC(=O)CC[C@@H]43)[C@@H]1CC[C@@H]2OC(=O)CCc1ccccc1 | -0.961% [at 42.5 µM] (inactive) |  |
| O=C(CBr)c1ccccc1 | 0.345% (inactive) |  |
| Cn1c(CCCC(=O)O)nc2cc(N(CCCl)CCCl)ccc21 | -5.88% [at 42.5 µM] (inactive) |  |
| O=C(O)CCCc1ccc(N(CCCl)CCCl)cc1 |  | inactive |
| C(=NC1CCCCC1)=NC1CCCCC1 |  | inactive |
| ClC1=C(Cl)[C@]2(Cl)[C@H]3[C@H]([C@@H]4C=C[C@H]3C4)[C@@]1(Cl)C2(Cl)Cl |  | inactive |
| COC(=O)NS(=O)(=O)c1ccc(N)cc1 |  | inactive |
| [As]#[In] | 2.46% (inactive) |  |
| CCO[C@H]1O[C@@H]2OC3(C)CC[C@H]4[C@H](C)CC[C@@H]([C@H]1C)[C@@]24OO3 | -0.238% [at 42.5 µM] (inactive) |  |
| O=c1[nH]c2ccccc2n1CCCN1CCC(n2c(=O)[nH]c3cc(Cl)ccc32)CC1 | -13.5% [at 42.5 µM] (inactive) |  |
| Cc1ccc([N+](=O)[O-])cc1 |  | inactive |
| Oc1ccccc1-c1ccccc1 |  | inactive |
| ClCCBr |  | inactive |
| CC(C)(c1ccccc1)c1ccc(O)c(C(C)(C)c2ccccc2)c1 |  | 42.9 µM (active) and 54.5 µM (active) |
| CC(C)c1c(CN(C)C(C)Cc2ccccc2)n(C)n(-c2ccccc2)c1=O (stereo not given) | 3.15% [at 42.5 µM] (inactive) |  |
| CCOP(=S)(OCC)Oc1cc(C)nc(C(C)C)n1 |  | inactive |
| COc1ccc(CN2CCNCC2)c(OC)c1OC | 0.846% [at 42.5 µM] (inactive) |  |
| N#CC(Br)Br |  | inactive |
| CCCCOP(=O)(O)OCCCC | -9.59% (inactive) |  |
| CC1CCCCC1NC(=O)Nc1ccccc1 (stereo not given) | -13.6% (inactive) |  |

| SMILES | viability change, negative = cytotoxic | Potency |
| --- | --- | --- |
| ClC(Cl)Br | 6.69% (inactive) |  |
| Cc1cc(C)cc(C)c1 |  | inactive |
| O=C(CCCCl)c1ccc(F)cc1 | 0.604% [at 42.5 µM] (inactive) |  |
| CC(=O)[C@H]1CC[C@H]2[C@@H]3CC[C@H]4C[C@H](O)CC[C@]4(C)[C@H]3C(=O)C[C@]12C | 2.47% [at 42.5 µM] (inactive) |  |
| O=C(O)CC(Cl)C(=O)O (stereo not given) | 2.01% (inactive) |  |
| CCCCOC(C)=O | 3.32% (inactive) |  |
| Oc1ccc(Cc2ccc(O)cc2)cc1 | -1.07% (inactive) |  |
| Cc1cc(C)nc(Nc2ccccc2)n1 | 4.85% (inactive) |  |
| CCOP(=S)(OCC)SCn1c(=O)oc2cc(Cl)ccc21 |  | inactive |
| Cc1[nH]c(=O)n(C(C)(C)C)c(=O)c1Cl |  | inactive |
| C[C@]12CC[C@H](O)CC1=CC[C@@H]1[C@@H]2CC[C@]2(C)C(=O)CC[C@@H]12 |  | inactive |
| CC(=O)/C=C/c1ccc2c(c1)OCO2 | 17.5% (inactive) |  |
| COC(=O)c1cc(Oc2ccc(Cl)cc2Cl)ccc1[N+](=O)[O-] | -13% (inactive) |  |
| COc1cc(CC(C)N)cc(OC)c1OC (stereo not given) | -3.62% (inactive) |  |
| O=C(CCl)Nc1ccccc1 | 11.1% (inactive) |  |
| CC(C)OC(=O)Nc1cccc(Cl)c1 |  | inactive |
| COc1cc(OC)nc(NC(=O)NS(=O)(=O)c2ncccc2OCC(F)(F)F)n1 | -5.34% (inactive) |  |
| N#Cc1ccc(N(CC(N)=O)CC(F)(F)F)cc1C(F)(F)F | 2.06% (inactive) |  |
| CC(C)(c1ccc(O)c(-c2ccccc2)c1)c1ccc(O)c(-c2ccccc2)c1 |  | 61.1 µM (active) |
| Cn1c(-c2ccccc2)cc(-c2ccccc2)[n+]1C |  | inactive |

test: cAMP Responsive Elements (CRE) small molecule agonists, cell-based qHTS assay: qHTS cell viability counter screen (AID 2060914); settings: CRE-bla HEK293T viability, CellTiter-Glo luminescence, 5 h; series mostly up to 92.4 µM; activity change, negative = cytotoxicity: at the top concentration;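 also: viability read after 3 h of compound exposure; nearly all actives have a fitted effect of over 50% in size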
How it was run: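 HEK 293T CRE-bla; DMEM + 10% dialyzed FBS, 25 mM HEPES; 18 h pre-incubation; compound 3 h, 37 °C/5% CO2; CellTiter-Glo added after reporter read; luminescence after 30 min RT.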

| SMILES | activity change, negative = cytotoxicity | Potency |
| --- | --- | --- |
| C[C@]12CC[C@H]3[C@@H](CCC4=CC(=O)CC[C@@H]43)[C@@H]1CC[C@@H]2OC(=O)CCc1ccccc1 | 9.56% [at 42.5 µM] (inactive) |  |
| O=C(CBr)c1ccccc1 | 10.1% (inactive) |  |
| Cn1c(CCCC(=O)O)nc2cc(N(CCCl)CCCl)ccc21 | 4.07% [at 42.5 µM] (inactive) |  |
| O=C(O)CCCc1ccc(N(CCCl)CCCl)cc1 |  | inactive |
| C(=NC1CCCCC1)=NC1CCCCC1 |  | inactive |
| ClC1=C(Cl)[C@]2(Cl)[C@H]3[C@H]([C@@H]4C=C[C@H]3C4)[C@@]1(Cl)C2(Cl)Cl |  | inactive |
| COC(=O)NS(=O)(=O)c1ccc(N)cc1 |  | inactive |
| [As]#[In] |  | 2.17 µM (active) |
| CCO[C@H]1O[C@@H]2OC3(C)CC[C@H]4[C@H](C)CC[C@@H]([C@H]1C)[C@@]24OO3 | -6.44% [at 42.5 µM] (inactive) |  |
| O=c1[nH]c2ccccc2n1CCCN1CCC(n2c(=O)[nH]c3cc(Cl)ccc32)CC1 | -6.54% [at 42.5 µM] (inactive) |  |
| Cc1ccc([N+](=O)[O-])cc1 |  | inactive |
| Oc1ccccc1-c1ccccc1 |  | inactive |
| ClCCBr |  | inactive |
| CC(C)(c1ccccc1)c1ccc(O)c(C(C)(C)c2ccccc2)c1 |  | 60.6 µM (active) and 61.1 µM (active) |
| CC(C)c1c(CN(C)C(C)Cc2ccccc2)n(C)n(-c2ccccc2)c1=O (stereo not given) | 0.555% [at 42.5 µM] (inactive) |  |
| CCOP(=S)(OCC)Oc1cc(C)nc(C(C)C)n1 |  | inactive |
| COc1ccc(CN2CCNCC2)c(OC)c1OC | 1.76% [at 42.5 µM] (inactive) |  |
| N#CC(Br)Br | -4.51% (inactive) |  |
| CCCCOP(=O)(O)OCCCC | -7.6% (inactive) |  |
| CC1CCCCC1NC(=O)Nc1ccccc1 (stereo not given) | -1.2% (inactive) |  |

| SMILES | activity change, negative = cytotoxicity | Potency |
| --- | --- | --- |
| ClC(Cl)Br | -3.46% (inactive) |  |
| Cc1cc(C)cc(C)c1 |  | inactive |
| O=C(CCCCl)c1ccc(F)cc1 | 5.48% [at 42.5 µM] (inactive) |  |
| CC(=O)[C@H]1CC[C@H]2[C@@H]3CC[C@H]4C[C@H](O)CC[C@]4(C)[C@H]3C(=O)C[C@]12C | 1.92% [at 42.5 µM] (inactive) |  |
| O=C(O)CC(Cl)C(=O)O (stereo not given) | 5% (inactive) |  |
| CCCCOC(C)=O | -6.26% (inactive) |  |
| Oc1ccc(Cc2ccc(O)cc2)cc1 | 0.223% (inactive) |  |
| Cc1cc(C)nc(Nc2ccccc2)n1 | 7.25% (inactive) |  |
| CCOP(=S)(OCC)SCn1c(=O)oc2cc(Cl)ccc21 | -15.9% (inactive) |  |
| Cc1[nH]c(=O)n(C(C)(C)C)c(=O)c1Cl |  | inactive |
| C[C@]12CC[C@H](O)CC1=CC[C@@H]1[C@@H]2CC[C@]2(C)C(=O)CC[C@@H]12 |  | inactive |
| CC(=O)/C=C/c1ccc2c(c1)OCO2 | 19.2% (inactive) |  |
| COC(=O)c1cc(Oc2ccc(Cl)cc2Cl)ccc1[N+](=O)[O-] | -7.76% (inactive) |  |
| COc1cc(CC(C)N)cc(OC)c1OC (stereo not given) | 1.67% (inactive) |  |
| O=C(CCl)Nc1ccccc1 | 15.7% (inactive) |  |
| CC(C)OC(=O)Nc1cccc(Cl)c1 |  | inactive |
| COc1cc(OC)nc(NC(=O)NS(=O)(=O)c2ncccc2OCC(F)(F)F)n1 | 0.864% (inactive) |  |
| N#Cc1ccc(N(CC(N)=O)CC(F)(F)F)cc1C(F)(F)F | 1.83% (inactive) |  |
| CC(C)(c1ccc(O)c(-c2ccccc2)c1)c1ccc(O)c(-c2ccccc2)c1 |  | 61.1 µM (active) |
| Cn1c(-c2ccccc2)cc(-c2ccccc2)[n+]1C |  | inactive |

Reference: PubChem BioAssay (Tox21)
